# Mtb hypoxia inh – reduces hypoxia-regulated biosensor signal in M. tuberculosis. fluorescence inhibition, % (test concentration not listed). 300,000 compounds, 0.1% hits. M. tuberculosis hypoxia-regulated fluorescent reporter, fluorescence; in the data active = fluorescence inhibition mostly above about 23%, no sharp cut-off; inactive = mostly below about 17%
# DUSP3 inh – blocks human VHR1 dual specificity phosphatase | 290,000 compounds, 0.52% hits | AID 1654 | P51452 | recombinant VHR phosphatase, pNPP absorbance | inhibition, % at 13.3 µM; in the data active = inhibition above about 50%
# Target sequence (P51452 whole entry, looked up): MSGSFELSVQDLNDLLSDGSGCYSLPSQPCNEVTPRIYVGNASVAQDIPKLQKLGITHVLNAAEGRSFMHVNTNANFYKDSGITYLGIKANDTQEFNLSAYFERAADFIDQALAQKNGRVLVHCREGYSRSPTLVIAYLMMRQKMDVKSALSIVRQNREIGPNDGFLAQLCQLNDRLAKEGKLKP
# GDH-TPI counter-1 – counter-screen for M. tuberculosis FBA inhibitors: GDH-TPI coupled enzymes | GDH-TPI coupled enzyme counterscreen, NADH absorbance | inhibition, % at 4.8 µM | 360,000 compounds, 1.2% hits; in the data active = inhibition above about 30%;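 note: 0% = DMSO wells and 100% = wells lacking the enzyme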
# Mtb bLac sens – beta-lactam sensitization of Mtb H37Rv | M. tuberculosis H37Rv growth with meropenem, percent inhibition | inhibition, % at 25 µM | 330,000 compounds, 0.27% hits | AID 434955; call rule not given here;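 note: growth measured after seven days incubation then overnight dye step; 0% = bacteria only wells and 100% = bacteria with antibiotic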
# FBA Mtb inh – Mtb fructose-bisphosphate aldolase inhibition; P9WQA3; purified M. tuberculosis FBA, fluorescence read-out; inhibition, % at 1 µM; 360,000 compounds, 2.3% hits;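 note: 0% = vehicle and 100% = reference inhibitor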
# Mtb FBA inh conf – Mtb FBA inhibition, confirmed. shares compounds with FBA Mtb inh. purified M. tuberculosis FBA, fluorescence read-out. inhibition, % at 1 µM. 5,600 compounds, 78% hits;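 note: 0% = vehicle wells and 100% = reference inhibitor wells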
# GDH-TPI counter-2 – counter-screen for M. tuberculosis FBA inhibitors: GDH-TPI coupled enzyme inhibition; shares compounds with FBA Mtb inh; 5,600 compounds, 81% hits; inhibition, % at 1 µM; AID 652141; GDH-TPI coupled enzyme counterscreen, fluorescence; in the data active = inhibition above about 10%
# Starred values were filed as active, the others as inactive; ? = inconclusive; nt = no result shown; + = active, no number. Only some compounds are listed: those with a hit (about 3.6% of all), similar ones and a draw of the others. Cut-off read from the data, not from the text of the source, unless noted: active = inhibition above about 27%; inactive = the rest.
SMILES,Mtb hypoxia inh,DUSP3 inh,GDH-TPI counter-1,Mtb bLac sens,FBA Mtb inh,Mtb FBA inh conf,GDH-TPI counter-2
N#Cc1cc(-c2ccccc2)c[nH]c1=O,2,16,12,4,58*,94*,89*
CCOC(=O)C1C2COc3ccc(Cl)cc3C2N2C(=O)C(C)NC(=O)[C@@]12C (stereo partly specified),-2,nt,nt,nt,nt,nt,nt
CN(Cc1c(C(=O)NN=Cc2ccc(O)cc2)nnn1-c1nonc1N)C1CCCCC1,4,nt,nt,nt,nt,nt,nt
O=C(NC1CCS(=O)(=O)C1)c1cc2c(=O)n3ccccc3nc2n1Cc1ccccc1 (stereo unspecified),nt,nt,22,nt,102*,+,196*
NC(=O)c1nc(-c2ccccc2)c(-c2ccccc2)[nH]c1=O,9,nt,13,-6,67*,37*,22*
COc1ccccc1CCC(=O)Nc1ccc2c(c1)c(=O)n(C)n2Cc1ccc(F)cc1,nt,nt,10,nt,105*,94*,77*
O=C(NN=Cc1cccnc1)c1cc2c(ccc3ccccc32)o1,8,nt,nt,nt,nt,nt,nt
CCCCS(=O)(=O)Nc1ccc2ncn(C)c(=O)c2c1,16,-1,1,-2,35*,-3,-5
COc1cc2c(cc1OC)C(C)N(C(=O)c1ccc(C)o1)CC2 (stereo unspecified),7,2,2,-1,0,nt,nt
O=C(O)c1cccc([N+](=O)[O-])c1C(=O)Nc1cccc2ccccc12,2,8,8,2,48*,116*,99*
COc1ccc(-c2nnc(-c3ccc(N(C)C)cc3)o2)cc1,3,-17,22,50,18,nt,nt
COCCNC(=O)C1(C)Cc2c(-c3ccc(N(C)C)cc3)ccnc2O1 (stereo unspecified),nt,nt,15,nt,32*,128*,104*
CC1CN(C(C)CO)C(=O)c2cccc(NC(=O)c3ccncc3)c2OC1CN(C)S(=O)(=O)c1ccccc1 (stereo unspecified),-5,nt,nt,nt,nt,nt,nt
Cc1oc(/N=C/c2ccc(O)cc2O)c(C#N)c1C,nt,-12,18,8,71*,+,+
COc1ccc(OC)c(S(=O)(=O)Nc2ccc3c(c2)n(C)c(=O)n3C)c1,0,19,2,-2,62*,140*,93*
CC(C)CCNC(=O)c1cc(-c2ccco2)nc2ccccc12,8,16,20,68,111*,+,+
COc1cc2cc(CN(Cc3cccnc3)C(=O)NCc3ccccc3)c(=O)[nH]c2cc1OC,6,32,26,-14,32*,26,20*
O=C1OCC2=C1C(c1ccc(F)cc1)c1cc3c(cc1N2)OCCO3 (stereo unspecified),7,2,37*,nt,74*,+,137*
COc1ccc(-c2cc3nnc(-c4ccccc4)nc3s2)cc1,nt,0,3,6,9,nt,nt
CCC(=O)Oc1c(C(=O)CC)cc2c(C)cc(=O)oc2c1C,-9,-10,15,1,10,nt,nt
c1ccc(-c2nc(-c3nccc4ccccc34)oc2-c2ccccc2)cc1,11,-9,5,28,62*,91*,52*
CCCSc1ccc(C2N[C@@](C)(C(=O)OC)C3C(=O)N(C)C(=O)C23)cc1OC (stereo partly specified),3,nt,nt,nt,nt,nt,nt
O=C(N=Nc1c(O)[nH]c2ccc(F)cc12)C1COc2ccccc2O1 (stereo unspecified),7,17,14,-7,38*,131*,104*
O=C1N=C(N2CCCCC2)SC1=C1CCCCC1,nt,18,-3,74,-2,nt,nt
CCc1nc(NCC2CCCO2)c(C#N)c2c1COC(C)(C)C2 (stereo unspecified),5,31,9,-3,71*,140*,105*
CC(C)CC(NC(=O)C1CCCN1C(=O)C(N)Cc1ccc(O)cc1)C(=O)NCC(N)=O (stereo unspecified),0,nt,nt,nt,nt,nt,nt
N#Cc1nc(Cc2ccccc2)oc1NCc1ccccc1,5,-4,1,5,-8,nt,nt
O=C(NN1C(=O)c2ccccc2NC1c1ccco1)c1ccc(Br)cc1 (stereo unspecified),0,16,-2,0,0,nt,nt
COc1cc(-c2nc(C(=O)NCC3CCCO3)cc3c2[nH]c2ccccc23)cc(OC)c1OC (stereo unspecified),nt,4,3,64,38*,60*,50*

# Screens as filed in PubChem BioAssay.
